Measurements reported in PubChem BioAssay AID1416 (The Scripps Research Institute Molecular Screening Center, 2008).
Hit rate of the full screen: of about 220,000 compounds, about 370 (0.17%) were called active. What follows is part of a selection rich in actives, with near analogues and random picks from the rest. A number with no mark means an inactive call.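 The calls were made as follows: active = inhibition above the mean inhibition of all tested compounds plus 3 SD, set separately per screening campaign (cut at about 2.9% in these data); inactive = the rest.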

molecular target: Eukaryotic translation initiation factor 2-alpha kinase 3 (Homo sapiens) (UniProt Q9NZJ5); assay: SEAP translation reporter rise after PERK-DD activation – CHO PERK-DD cells, SEAP luminescence, HTS, PERK inhibitor project, primary screen (AID 1416); settings: CHO PERK-DD fusion, at 5.6 µM, stronger effect = higher value;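 also: PERK kinase domain activated by AP20187 dimerizer at 100 nM; 0% = DMSO with dimerizer and 100% = rapamycin at 8.4 µM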
Sequence (Q9NZJ5 whole entry, looked up, the tested form may be a part): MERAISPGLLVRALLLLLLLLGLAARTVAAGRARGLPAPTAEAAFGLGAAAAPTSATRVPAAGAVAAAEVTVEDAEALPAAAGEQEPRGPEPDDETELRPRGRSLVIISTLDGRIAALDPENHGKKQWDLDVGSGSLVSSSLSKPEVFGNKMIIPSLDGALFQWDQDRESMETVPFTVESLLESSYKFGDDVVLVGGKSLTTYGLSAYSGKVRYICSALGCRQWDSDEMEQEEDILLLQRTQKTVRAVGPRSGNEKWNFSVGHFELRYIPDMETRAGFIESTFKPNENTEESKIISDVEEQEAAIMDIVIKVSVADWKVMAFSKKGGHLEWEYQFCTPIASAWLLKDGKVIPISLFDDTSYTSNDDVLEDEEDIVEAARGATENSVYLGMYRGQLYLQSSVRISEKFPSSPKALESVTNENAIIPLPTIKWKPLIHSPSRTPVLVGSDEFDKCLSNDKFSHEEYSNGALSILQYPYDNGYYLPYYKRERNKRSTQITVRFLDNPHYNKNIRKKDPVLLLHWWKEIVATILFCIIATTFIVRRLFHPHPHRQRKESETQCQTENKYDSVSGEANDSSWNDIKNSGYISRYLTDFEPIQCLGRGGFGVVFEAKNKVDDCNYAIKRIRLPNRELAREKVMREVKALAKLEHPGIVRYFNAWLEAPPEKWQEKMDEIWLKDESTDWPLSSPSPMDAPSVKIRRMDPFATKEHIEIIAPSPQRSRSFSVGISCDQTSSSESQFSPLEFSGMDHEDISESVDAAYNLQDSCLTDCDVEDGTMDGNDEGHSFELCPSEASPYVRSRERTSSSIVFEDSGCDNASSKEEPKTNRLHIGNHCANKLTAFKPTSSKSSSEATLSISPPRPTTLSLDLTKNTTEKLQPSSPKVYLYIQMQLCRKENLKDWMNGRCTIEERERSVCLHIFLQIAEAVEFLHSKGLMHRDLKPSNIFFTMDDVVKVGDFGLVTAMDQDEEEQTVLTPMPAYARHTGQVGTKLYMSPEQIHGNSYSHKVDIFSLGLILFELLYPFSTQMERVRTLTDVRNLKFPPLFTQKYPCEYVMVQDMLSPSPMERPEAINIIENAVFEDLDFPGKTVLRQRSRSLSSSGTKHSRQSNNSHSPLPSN

Row | Compound | inhibition
1 | CC1CN(C2CCN(C(=O)COc3ccccc3)CC2)CC(C)O1 (configuration not stated) | 0.89%
2 | Cc1cc(Cl)ccc1OCCCC(=O)NCc1ccccn1 | 0.34%
3 | Cc1ccccc1C1=N/C(=C/c2cccnc2)C(=O)O1 | 0.44%
4 | O=C(COc1ccc([N+](=O)[O-])cc1Cl)Nn1cnnc1 | 0.99%
5 | CSc1ccc(NC(=O)/C=C/C(=O)O)cc1 | 0.87%
6 | S=c1[nH]nc(COc2ccccc2)n1-c1ccccc1 | 0.99%
7 | CC(=O)c1ccc2c(c1)OCCOCCOc1ccc(C(C)=O)cc1OCCOCCO2 | -1%
8 | Cc1c(-c2ccccc2)cn2c1-c1ccc(C)n1CC2 | 0.83%
9 | CN1CCN(CCC(=O)N/N=C/C=C2\N(C)c3ccccc3C2(C)C)CC1 | 0.12%
10 | COc1ccc(-n2c(C)nc3c(cnn3-c3ccccc3)c2=O)cc1 | -0.16%
11 | O=S(=O)(Nc1ncccn1)c1ccc(NS(=O)(=O)c2cccc(Cl)c2Cl)cc1 | 0.64%
12 | COc1ccc(NC(=S)Nc2ccc(S(N)(=O)=O)cc2)c(C)c1 | 1.02%
13 | CCOc1ccc(C(=O)NC(=S)Nc2ccc(N3CCOCC3)c(Cl)c2)cc1[N+](=O)[O-] | 1.74%
14 | CCSc1ccccc1C(=O)NCc1ccc(OC)cc1 | 0.41%
15 | CCCS(=O)(=O)N1CCC(CCOc2ccccc2)(C(=O)OCC)CC1 | -0.64%
16 | CC(=O)NCc1ccc(S(=O)(=O)NC2CCN(Cc3ccccc3)CC2)cc1 | 1.04%
17 | O=C(O)/C=C\C(=O)Nc1ccc(OCc2ccccc2)cc1 | 1.09%
18 | CSc1ccccc1C(=O)NCc1ccccc1 | 1.84%
19 | CC(NS(=O)(=O)c1ccccc1)c1n[nH]c(=S)n1-c1ccccc1 (configuration not stated) | 3.52% (active)
20 | CC(CO)(CO)NC(=O)c1ccc(=O)[nH]n1 | 1.5%
21 | O=C(CC1Nc2ccccc2NC1=O)Nc1ccccc1NC(=O)CC1Nc2ccccc2NC1=O (configuration not stated) | 0.97%
22 | COc1c(N2CCN(C(=S)Nc3ccccc3F)C(C)C2)c(F)cc2c(=O)c(C(=O)O)cn(C3CC3)c12 (configuration not stated) | 1.87%
23 | CCN(CC)CC1(O)CCN(C(=O)c2ccc(Cl)c(Cl)c2)CC1 | 1.07%
24 | CC(=O)c1ccc(NC(=O)CSC(=S)N2CCCC2)cc1 | -0.15%
25 | c1ccc(COc2nsnc2N2CCOCC2)cc1 | 1.4%

Row | Compound | inhibition
26 | Cc1nnc(SCC(=O)Nn2cnnc2)s1 | 0.16%
27 | COc1cccc(C2SCC(=O)N2c2cccc(C)c2)c1OC (configuration not stated) | 0.28%
28 | Cc1cc(=O)[nH]c(N/N=C/c2c(C)nn(-c3ccccc3Cl)c2Cl)n1 | 0.41%
29 | COc1ccc(C(F)(F)F)cc1N/C=C\c1nnnn1-c1ccc(C)cc1 | 1.24%
30 | CS/C(=C\[N+](=O)[O-])Nc1ccc(C)cc1 | 1.47%
31 | Nc1ccc(S(=O)(=O)Nc2nccc(/C=C/c3ccc(Br)s3)n2)cc1 | 1.17%
32 | O=C(Nc1ccc2c(c1)C(=O)OC2)Nc1cccc2ccccc12 | 1.57%
33 | O=C(O)CC1(CC(=O)Nc2cccc(C(F)(F)F)c2)CCCC1 | 1.02%
34 | O=[N+]([O-])/C(N=Nc1ccccc1)=N\Nc1ccccc1 | 0.56%
35 | COc1ccccc1N=C(C)C1=C(O)COC1=O | 0.22%
36 | COc1cc(/C=C/C(=O)OCC(=O)NC(=O)NCc2ccccc2)ccc1OCC#N | 0.97%
37 | NCC(=O)c1cccc2ccc[n+]([O-])c12 | -0.12%
38 | NC(=O)Cc1ccc2sc(-c3ccccc3)nc2c1 | 0%
39 | COCc1c(C(=O)OCc2c(C)noc2C)oc2ccccc12 | 1.59%
40 | COc1cccc(-c2ccc(C#N)c(SCC(=O)NCCc3ccc(Cl)cc3)n2)c1 | 1.75%
41 | O=C(NC(=O)c1cc(OCC(F)(F)F)ccc1OCC(F)(F)F)Nc1ccccc1 | 0.87%
42 | O=c1c2sccc2nc(SCc2cc(=O)n3ccccc3n2)n1-c1ccc(Br)cc1 | -1.2%
43 | O=C(CCNc1n[nH]c(=O)[nH]c1=O)N/N=C\c1ccc(Br)cc1 | 1.9%
44 | Cc1ccc(S(=O)(=O)N(Cc2ccc(Cl)cc2)c2ccccc2C(=O)NCc2cccnc2)cc1 | -0.82%
45 | COC(OC)c1ccnc(SCc2ccccc2Cl)n1 | 1.69%
46 | CCOCCCNC(=O)Cc1cc(=O)[nH]c(=O)[nH]1 | 3.08% (active)
47 | COCCNC(=O)CN(C(=O)CCC(=O)Nc1cc(C)on1)c1ccc(C)cc1C | 3.05% (active)
48 | C=CCSc1nc2ccccc2[nH]1 | -0.36%
49 | CC(=O)NCC(=O)N(Cc1ccco1)C1(C(=O)NC2CCCC2)CCCCC1 | 0.44%
50 | COc1cc(/C=N/NC(=O)Nc2ccccc2)ccc1OCCOc1ccccc1C | 0.13%

Row | Compound | inhibition
51 | COc1ccc(N2C(=O)C(Cc3ccccc3)NC2=S)cc1 (configuration not stated) | 0.37%
52 | C=C(C)C1CC=C(C)/C(=N\NC(=O)CNc2ccccc2OC)C1 (configuration not stated) | 0.13%
53 | CCOc1cnc(C(=O)NNC(=O)c2ccccc2Br)o1 | 1.53%
54 | O=C1c2ccccc2C(=O)c2c1cccc2N1CCN(CCO)CC1 | -0.7%
55 | Cc1ccc2cc(/C=N/NC(=O)[C@@H]3CCCN3)c(Cl)nc2c1 | -0.87%
56 | O=C(COC(=O)c1cnc(Cl)c(Cl)c1)NCc1ccco1 | -0.25%
57 | C#CCNC(=O)C1=C[C@@H](c2ccccc2)[C@H](CCCO)[C@@H](OCC)O1 | 0.82%
58 | Cc1ccc(S(=O)(=O)NCC(=O)N(CC(=O)NC(C)(C)C)Cc2cccs2)cc1 | 1.04%
59 | OCCN1CCN(C(=S)c2ccc(-c3ccccc3)cc2)CC1 | 0.18%
60 | O=S(=O)(c1ccc(NC(=S)NN=C(C2CC2)C2CC2)cc1)N1CCOCC1 | 1.01%
61 | Cc1ccoc1C(=O)Nc1cccc(Oc2ccccc2)c1 | -1%
62 | COc1ccc2[nH]c(=S)cc(C)c2c1 | 3.26% (active)
63 | C=CCSc1nc(N)cc(=O)[nH]1 | 2.99% (active)
64 | CCCn1nnnc1NC(=O)COc1ccc(Cl)cc1C | -0.15%
65 | O=S(=O)(NCC1OCCc2ccccc21)c1ccccc1 (configuration not stated) | 0.47%
66 | COc1cc(NS(=O)(=O)c2ccc(NC(=O)CN3C(=O)c4ccccc4C3=O)cc2)ncn1 | 2.32%
67 | O=c1[nH][nH]c(=O)c2cc(N3CCCC3)ccc12 | 0.69%
68 | O=C(C1CCCN1S(=O)(=O)c1ccc(Br)cc1)N1CCOCC1 (configuration not stated) | 1.24%
69 | Cc1ccc(S(=O)(=O)Cc2cc(-c3ccc(Cl)cc3)no2)cc1 | 0.87%
70 | CC(C)CCSc1ncnc2c1oc1nc3c(cc12)COC(C)(C)C3 | -0.1%
71 | Cc1nc(CN2CCN(C(=O)CCc3nnc(Cc4c[nH]c5ccccc45)o3)CC2)cs1 | 0.14%
72 | CC(=O)N1CCN(S(=O)(=O)c2ccc(C)c([N+](=O)[O-])c2)C1C(C)C (configuration not stated) | 0.34%
73 | Cc1cccc(C)c1NC(=S)N(Cc1cccnc1)Cc1ccccc1Cl | -0.05%
74 | O=C(CN1CCN(S(=O)(=O)c2ccc3ccccc3c2)CC1)NC(=O)NC1CCCCC1 | -1.71%
75 | COC(=O)CSc1nc2c(c(C3CC=CCC3)c1C#N)CCC2 (configuration not stated) | 0.22%

Row | Compound | inhibition
76 | Cc1cc(/C=N/NC(=O)CC2(C)OCCO2)c(C)n1-c1ccc(Cl)c(Cl)c1 | -0.35%
77 | O=C1COc2ccc(C(=O)COC(=O)c3cccnc3Cl)cc2N1 | 0.94%
78 | O=[N+]([O-])c1ccc2c(c1)C(N1CCOCC1)/C(=C/C1(O)CCCCC1)O2 (configuration not stated) | -1.29%
79 | COc1ccc2[nH]c3ccc(OC)cc3c2c1 | -0.09%
80 | O=C(NC(=O)N1CCOCC1)c1ccccc1 | 0.27%
81 | Cc1cc(-c2n[nH]c(=S)n2-c2ccc(C)c(C)c2)no1 | 3.32% (active)
82 | O=[N+]([O-])c1ccccc1NCc1ccccc1Cl | 0.13%
83 | CC1=C(C(=O)N(C)C)C(c2ccccc2OC(F)F)NC(=O)N1 (configuration not stated) | 1.73%
84 | Cc1ccccc1-n1nc(C)c2cc(C(=O)NC3CC3)sc21 | -1.39%
85 | CN(c1ccc(OCC(=O)NC2=NCCS2)cc1)S(=O)(=O)c1ccc(F)cc1 | 1.79%
86 | O=C(Nc1ccc(Cl)cc1)OCc1cc(-c2ccccc2)on1 | 0.13%
87 | Cc1nnc(SCC(=O)NC2CCCC2)s1 | 3.36% (active)
88 | CC(=O)NC(Cc1ccc(F)c(F)c1)C(=O)NC1CCN(C(=O)c2ccc(C)cc2)CC1 (configuration not stated) | 0.06%
89 | O=C1CCC(=O)N1c1ccc(NCCc2ccccc2F)c([N+](=O)[O-])c1 | -0.58%
90 | CCCCn1nc(C(=O)Nc2ccc(S(=O)(=O)Nc3ncccn3)cc2)c2ccccc2c1=O | 0.72%
91 | Cc1cccc(N2CCN(c3ccc(NC(=O)/C=C\C(=O)O)cc3)CC2)c1 | 0.1%
92 | COCCNC(=S)N1CCC(NC(=O)C23CC4CC(CC(C4)C2)C3)CC1 | -0.41%
93 | Cc1ccc(C2Nc3ccccc3C(=O)N2CCN2CCNC2=O)cc1 (configuration not stated) | 0.32%
94 | O=C(Nc1cccc(F)c1)N1C2CCC1CC(O)(c1cccnc1)C2 (configuration not stated) | 0.63%
95 | COc1ccc(C2c3c(C)nn(-c4ccccc4)c3NC(=O)N2c2ccccc2)cc1 (configuration not stated) | -0.38%
96 | CC(=O)NC1=NN(C(C)=O)C(C)(c2ccc(C)cc2)S1 (configuration not stated) | 0.26%
97 | NC(=O)c1ccc(N2CCOCC2)nc1 | 2.55%
